Experimental findings from ChEMBL document CHEMBL4513216, “Probing the Open Global Health Chemical Diversity Library for Multistage-Active Starting Points for Next-Generation Antimalarials” (ACS Infect Dis, 2020) are described below.

Screen size: about 65,000 compounds; about 2,100 (3.2%) showed an effect of 50% or more. The median lay at about -52%. The sample as a whole holds a higher share of strong results than the screen did.

This experiment deals with Plasmodium falciparum. Briefly: Screen against P. falciparum Asexual Blood Stage (ABS), at 5uM. The note with it: tested at 5 uM. The format is functional, Dd2.
For the compound `CCS(=O)(=O)N1CCC2(CC1)CN(CC1CCOC1)c1ccccc12` (stereo unspecified), the INHIBITION is given as 23.6%.
With `CN(C)CCOCC1CN(Cc2ccsc2)Cc2ccnn2C1` (stereo unspecified) the figure was 38.6%.
Regarding `Cc1nn(-c2ccccc2)c(C)c1-c1ccnc(N2CCC(O)CC2)n1`, the INHIBITION is given as -309%.
For `CCN(Cc1ccncc1)C(=O)CCn1c(C)cc2ccccc21`, the INHIBITION was found to be 56.5%.
For `CN(Cc1ccco1)C1CCC12CCN(C(=O)c1ccnnc1)CC2` (stereo unspecified), the INHIBITION is 53.3%.
For the compound `CC(C)(C)c1nc(CN2CCC(c3nc4cc(Cl)ccc4o3)CC2)no1`, the INHIBITION is on record as -67.9%.
Turning to `c1ccc(-c2cnc(CN3CCn4c(nnc4C4CC4)C3)o2)cc1`, the INHIBITION is listed as -8.02%.
On to `Cc1ccc(CN2CC3(CCN(C(=O)c4cscn4)C3)C2)o1`, for which the INHIBITION is reported as -13.6%.
With `CC(C)(C)c1ccc(-n2ncc3c2CCCC3N)cc1` (stereo unspecified) the figure was 31.8%; with `CCc1cc(C(=O)N2Cc3ccccc3OC3(CCOCC3)C2)on1`, -33.7%; with `CC(C)n1nc(CN(C)C)c2c1CN(CC1CC1)CC2`, -87.1%.
In the case of `COc1cc(CNCC2CNc3ccnn3C2)ccn1` (stereo unspecified), the INHIBITION was -129%.
With `CC(=O)N1CCc2nc(N3CCCC3)nc(C)c2C1`, the INHIBITION was found to be 53.8%.
Regarding `Cc1ncsc1C(=O)N1CCN(CCC(C)C)CC1`, the INHIBITION is listed as -64.6%.
Turning to `CCSc1cncc(N2CCC(NC(=O)C3CCCCC3)CC2)n1`, the INHIBITION was -11.6%.
With `Cn1ccnc1CN1CCC2(CC1)CC(Oc1cccnc1)C2` the figure was -85.4%.
Regarding `CN1CCN(S(=O)(=O)c2cccnc2)c2cnccc21`, the INHIBITION is -111%.
Take `COc1c(CNCc2ccc(Cn3cccn3)cc2)c(C)nn1C`: the INHIBITION is 14.8%.
Take `Cn1cnc2c1CCN(Cc1csc(-c3ccco3)n1)C2`: the INHIBITION turned out to be 51.3%.
On to `N#Cc1ccc(F)c(CNC(=O)NC(CO)Cc2ccccc2)c1` (stereo unspecified), for which the INHIBITION is reported as -90.6%.
With `CN(C)Cc1ccc(C(=O)N2CCCC(COc3ccc(F)cc3)C2)o1` (stereo unspecified) the figure was 17.1%; with `COCC1CN(C(=O)COc2ccccc2)Cc2ncn(C)c21` (stereo unspecified), -14.4%.
On to `COCCNc1ncnc2c1CCN(C(=O)CC1CCC(=O)N1)CC2` (stereo unspecified), for which the INHIBITION is on record as -36%.
Consider `Nc1nnnn1NCc1cccc(Cl)c1Cl`, for which the INHIBITION is given as -65.4%.
For the compound `CC(NC(=O)NCCCn1cncn1)c1ccc(F)cc1` (stereo unspecified), the INHIBITION came out at 20.8%.
With `NC1CCCCN(Cc2ccccc2CS(=O)(=O)c2ccccc2)C1` (stereo unspecified) the figure was 55.9%; with `CN1CCCCCC1C(=O)N1CCCN(c2ccccc2)CC1` (stereo unspecified), 61.8%.
For the compound `OCc1cc2ccccc2nc1N1CCCCC1`, the INHIBITION is -56.3%.
Consider `CC(C)Cn1cc2nc(N3CCC(O)CC3)[nH]cc-2c1=O`, for which the INHIBITION is -52.3%.
On to `C[C@@H]1CN(CCOCc2ccccc2)CC[C@@]1(O)C1CCC1`, for which the INHIBITION is given as 54.7%.
In the case of `CC(=O)Nc1ccc(C(=O)N(C)Cc2ccc(F)cc2F)s1`, the INHIBITION was found to be -10.9%.
With `COc1ccccc1NCc1cscn1`, the INHIBITION is recorded as -46.4%.
`Cc1cnc(C(=O)N2CCC3(CCN3Cc3ccc(F)cc3)C2)cn1` (stereo unspecified): the INHIBITION was -60.5%.
`Cc1cccc(CN2C[C@@H]3CCCO[C@@H]3[C@H](Nc3ccccn3)C2)n1`: the INHIBITION amounted to 55.6%.
Regarding `CCCn1ncc(-c2ccnc(NC3CC(C)(C)NC(C)(C)C3)n2)c1C`, the INHIBITION stood at 67.2%.
Turning to `CCc1nnc2n1CCN(Cc1ncc(-c3ccccc3)o1)C2`, the INHIBITION is 46.9%.
With `Cc1cc2c(=O)n3c(nc2s1)CCN(Cc1[nH]cnc1C)CC3` the figure was -96.3%.
Regarding `CC(=O)N1CCN(c2nc3c(cnn3C(C)(C)C)c(=O)[nH]2)CC1`, the INHIBITION was -76.5%.
Regarding `Clc1cccc(Cl)c1CN(CCCN1CCOCC1)Cc1cccnc1`, the INHIBITION was -6.41%.
Turning to `Cn1ccnc1CN1CCN(Cc2ccncc2)[C@@H]2CS(=O)(=O)C[C@@H]21`, the INHIBITION is reported as -33.9%.
In the case of `c1cc(CN(CCCn2ccnc2)Cc2ccoc2)ccn1` it was -27%; in that of `Cc1ccc(N2CC[C@H]3CO[C@H](CN(C)Cc4ccco4)[C@H]3C2)nn1`, -35.9%; in that of `CN1CCN(c2ccccc2NC(=O)c2ccco2)CC1`, 32.7%.
On to `Cc1cccc(N2CCOCC3(C2)CN(c2ccoc2)C(=O)CO3)n1` (stereo unspecified), for which the INHIBITION worked out at 66.9%.
As for `O=C(Nc1cccc(C2SCCS2)c1)C1CCCN1c1nccs1` (stereo unspecified), the INHIBITION is given as 36.7%.
As for `CCn1c(CN2CCN(CCO)CC2)nc2c(F)cccc21`, the INHIBITION is reported as 10.6%.
With `O=S1(=O)CCC(CNc2cc(-c3ccccc3)nc3ccnn23)C1` (stereo unspecified) the figure was -47.3%.
On to `Cc1cc(C2CCCN2C(=O)CN2C(=O)OC(C)(C)C2=O)on1` (stereo unspecified), for which the INHIBITION is -28.9%.
Regarding `O=S(=O)(C1CC1)N1CCn2cc(CNc3ccccn3)nc2C1`, the INHIBITION turned out to be -76%.
In the case of `CN(C)CCN(CC1CCCO1)S(=O)(=O)NCc1ccccc1` (stereo unspecified) it was 62%; in that of `COc1ccccc1C1CNCCN1C(=O)c1ccc(F)cc1` (stereo unspecified), 69.7%.
